Broadly, the inhibition is the drop in the measured response relative to a control, in per cent. Usually AC50 stands for the concentration giving half of the maximal activity seen. In general, remaining activity refers to the signal under treatment as a percentage of the control signal.

Inconclusive results are not listed. For part of these data: Potency and affinity values are given separately. Activity calls are given as the source filed them. Unless noted, how the calls were made is not given here.

Test [1] deals with ATP-dependent translocase ABCB1 (Homo sapiens) (UniProt P08183). Briefly: P-glycoprotein substrate transport blockade – cell-based (AID 377; in the data active means fluorescence slope change above about 50%). The settings on record: MDR1-expressing cells, fluorescent substrate accumulation slope; stronger effect = higher value; concentration not given here.
Sequence of ATP-dependent translocase ABCB1 (Homo sapiens) (P08183 whole entry, looked up): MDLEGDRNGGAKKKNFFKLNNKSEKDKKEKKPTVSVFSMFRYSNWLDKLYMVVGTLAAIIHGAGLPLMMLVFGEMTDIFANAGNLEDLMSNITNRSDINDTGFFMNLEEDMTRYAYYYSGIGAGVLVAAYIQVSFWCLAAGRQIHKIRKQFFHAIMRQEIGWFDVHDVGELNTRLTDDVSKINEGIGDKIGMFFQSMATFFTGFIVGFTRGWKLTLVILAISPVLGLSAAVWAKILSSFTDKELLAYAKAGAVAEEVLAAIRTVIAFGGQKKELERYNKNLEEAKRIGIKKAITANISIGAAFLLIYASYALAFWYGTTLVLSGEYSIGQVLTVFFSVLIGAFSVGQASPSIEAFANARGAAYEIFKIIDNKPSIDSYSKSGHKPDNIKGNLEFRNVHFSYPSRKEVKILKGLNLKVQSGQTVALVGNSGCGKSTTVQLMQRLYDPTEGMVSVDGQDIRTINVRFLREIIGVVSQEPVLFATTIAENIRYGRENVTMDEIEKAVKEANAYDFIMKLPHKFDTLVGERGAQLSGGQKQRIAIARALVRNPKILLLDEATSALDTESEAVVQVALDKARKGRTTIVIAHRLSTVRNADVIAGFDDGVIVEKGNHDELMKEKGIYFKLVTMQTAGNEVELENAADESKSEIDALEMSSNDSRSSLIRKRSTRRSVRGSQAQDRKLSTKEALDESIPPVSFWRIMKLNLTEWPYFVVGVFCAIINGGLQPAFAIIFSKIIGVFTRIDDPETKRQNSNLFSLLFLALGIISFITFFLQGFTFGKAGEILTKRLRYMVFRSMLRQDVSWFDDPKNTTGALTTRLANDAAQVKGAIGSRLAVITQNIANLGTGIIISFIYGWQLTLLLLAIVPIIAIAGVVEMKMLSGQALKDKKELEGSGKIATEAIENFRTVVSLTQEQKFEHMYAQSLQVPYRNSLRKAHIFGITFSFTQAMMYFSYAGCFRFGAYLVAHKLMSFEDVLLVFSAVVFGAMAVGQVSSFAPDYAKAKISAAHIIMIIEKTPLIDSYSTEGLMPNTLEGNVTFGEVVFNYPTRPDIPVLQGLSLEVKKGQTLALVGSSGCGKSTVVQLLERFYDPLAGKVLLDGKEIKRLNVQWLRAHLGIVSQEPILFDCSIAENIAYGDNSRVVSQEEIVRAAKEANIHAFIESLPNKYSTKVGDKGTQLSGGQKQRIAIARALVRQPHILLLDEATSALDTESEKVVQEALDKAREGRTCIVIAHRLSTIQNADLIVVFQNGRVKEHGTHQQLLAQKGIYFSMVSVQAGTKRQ
Test [2] can be described thus: antimalarial activity against Dd2 strain (AID 2302;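 active means growth inhibition above 50% at the single 2 µM test dose, taken to imply half-maximal potency below 2 µM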;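 further: 0% = DMSO untreated growth and 100% = chloroquine plus artemisinin killed control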). The settings on record: P. falciparum Dd2 in RBCs, LDH growth readout, 72 h; at 2 µM; stronger effect = higher value.
The target of test [3] is L-lactate dehydrogenase (Plasmodium falciparum (isolate CDC / Honduras)) (UniProt Q27743). Kind of test: PfLDH activity inhibition – cell lysate, 3D7 strain, counter-screen for P. falciparum growth inhibition project (AID 2304).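 Further: 0% = vehicle and 100% = reference inhibitor.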 The settings on record: P. falciparum 3D7 crude extract, LDH APAD/NBT absorbance; at 2 µM; stronger effect = higher value.
Sequence of L-lactate dehydrogenase (Plasmodium falciparum (isolate CDC / Honduras)) (Q27743 whole entry, looked up): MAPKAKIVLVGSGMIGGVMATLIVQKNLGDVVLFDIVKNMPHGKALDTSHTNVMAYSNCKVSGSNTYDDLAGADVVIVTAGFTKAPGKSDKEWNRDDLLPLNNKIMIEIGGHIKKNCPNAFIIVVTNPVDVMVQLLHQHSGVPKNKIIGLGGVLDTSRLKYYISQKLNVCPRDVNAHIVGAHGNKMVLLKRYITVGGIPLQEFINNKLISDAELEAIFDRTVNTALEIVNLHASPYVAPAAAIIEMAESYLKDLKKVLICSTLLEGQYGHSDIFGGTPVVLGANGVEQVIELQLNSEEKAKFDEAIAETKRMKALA
Test [4] in a line: inhibition of 3D7 malaria parasite growth – strain 3D7 (AID 2306).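 Further: 0% = DMSO wells and 100% = chloroquine plus artemisinin control wells.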 The settings on record: P. falciparum 3D7 erythrocytic growth, LDH absorbance, 72 h; at 2 µM; stronger effect = higher value.
Test [5] deals with Calcium-dependent protein kinase 1 (Plasmodium falciparum (isolate 3D7)) (UniProt P62344). Briefly: PfCDPK1 kinase inhibitors, biochemical, TCAMS library (AID 1159585; cut-off not given, nearly all actives have IC50 up to about 0.98 µM;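 further: inhibitors leave more ATP so luminescence rises with inhibition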). The settings on record: recombinant PfCDPK1, Kinase-Glo ATP depletion luminescence.
Sequence of Calcium-dependent protein kinase 1 (Plasmodium falciparum (isolate 3D7)) (P62344 whole entry, looked up): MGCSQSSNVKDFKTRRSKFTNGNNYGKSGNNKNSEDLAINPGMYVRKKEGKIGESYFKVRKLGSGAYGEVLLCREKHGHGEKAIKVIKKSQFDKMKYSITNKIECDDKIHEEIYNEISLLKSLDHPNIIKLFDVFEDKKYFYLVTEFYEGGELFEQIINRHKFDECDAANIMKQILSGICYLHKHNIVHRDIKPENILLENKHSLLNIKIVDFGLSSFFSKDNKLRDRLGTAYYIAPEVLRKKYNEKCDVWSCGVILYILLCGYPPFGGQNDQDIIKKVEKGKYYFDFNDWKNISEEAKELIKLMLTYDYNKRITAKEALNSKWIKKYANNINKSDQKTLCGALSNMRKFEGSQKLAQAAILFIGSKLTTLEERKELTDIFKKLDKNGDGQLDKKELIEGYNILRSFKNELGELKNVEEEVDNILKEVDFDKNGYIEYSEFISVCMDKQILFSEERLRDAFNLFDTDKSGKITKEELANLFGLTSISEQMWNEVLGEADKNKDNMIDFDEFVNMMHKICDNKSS
For test [6], the target named is Plasmodium falciparum protein kinase 6 (PK6, PF3D7_1337100) (UniProt Q8IDW1). Briefly: PfPK6 kinase inhibitors, biochemical, TCAMS library (AID 1159586). The settings on record: recombinant PfPK6, Kinase-Glo ATP depletion luminescence. For orientation: Kinase-Glo measures the ATP left after a reaction by luminescence.
Sequence of Plasmodium falciparum protein kinase 6 (PK6, PF3D7_1337100) (Q8IDW1 1-305): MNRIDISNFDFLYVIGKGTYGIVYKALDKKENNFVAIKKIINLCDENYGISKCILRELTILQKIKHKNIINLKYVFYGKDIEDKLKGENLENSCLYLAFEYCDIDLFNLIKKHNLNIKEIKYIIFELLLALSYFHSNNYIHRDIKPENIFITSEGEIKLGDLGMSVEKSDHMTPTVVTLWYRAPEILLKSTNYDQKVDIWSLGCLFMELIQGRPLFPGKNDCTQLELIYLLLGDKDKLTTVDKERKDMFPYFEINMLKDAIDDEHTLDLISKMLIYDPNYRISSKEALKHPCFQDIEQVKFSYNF
Test [7] deals with Protein kinase 7 (PK7), Plasmodium falciparum 3D7 (PF3D7_0213400) (UniProt Q7YTF7). Briefly: inhibition of Plasmodium PK7 catalytic activity – biochemical, TCAMS antimalarial set, Kinase-Glo luminescence (AID 1159587). The settings on record: recombinant PfPK7, Kinase-Glo ATP depletion luminescence.
Sequence of Protein kinase 7 (PK7), Plasmodium falciparum 3D7 (PF3D7_0213400) (Q7YTF7 1-343): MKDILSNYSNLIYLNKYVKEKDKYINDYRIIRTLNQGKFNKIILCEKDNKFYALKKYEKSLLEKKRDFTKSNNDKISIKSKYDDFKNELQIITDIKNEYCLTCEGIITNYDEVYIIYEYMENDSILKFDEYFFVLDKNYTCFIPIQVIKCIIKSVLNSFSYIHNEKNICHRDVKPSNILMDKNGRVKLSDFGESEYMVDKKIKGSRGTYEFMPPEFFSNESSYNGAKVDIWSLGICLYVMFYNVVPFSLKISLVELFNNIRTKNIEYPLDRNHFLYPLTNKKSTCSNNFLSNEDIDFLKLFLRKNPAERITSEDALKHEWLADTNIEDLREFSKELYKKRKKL
The nature of test [8]: viability loss in pontine glioma line – cell-based, SU-DIPG-XIII, MIPE5.0, CellTiter-Glo, qHTS, dose response (AID 1347064; cut-off not given, nearly all actives have AC50 up to about 23 µM;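 on AC50: cells exposed to compound for 48 hours before the viability read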). The settings on record: CellTiter-Glo ATP luminescence. A general note: ATP-based viability assays read luminescence as a measure of living cells.
Test [9] is described as follows: growth inhibition, single agents and combos, CRL2098, cell-based, BGB or cisplatin IC20 combos, synergistic combos for chromothripsis tumors (AID 1671454; in the data active means inhibition above about 80%;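 further: cells exposed for 96 h before readout; 0% = vehicle DMSO and 100% = killing by high DMSO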). As to conditions: CRL2098 osteosarcoma cells, drug combinations, stronger effect = higher value.
Test [10] is described as follows: growth inhibition, single agents and combos, HD-MB03, cell-based, BGB or cisplatin IC20 combos, synergistic combos for chromothripsis tumors (AID 1671455; in the data active means inhibition above about 83%;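 further: 0% = vehicle DMSO and 100% = high DMSO as cytotoxic control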). As to conditions: HD-MB03 medulloblastoma cells, stronger effect = higher value.
The nature of test [11]: growth inhibition, single agents and combos, UWB1.289, cell-based, BGB or cisplatin combos, synergistic combos for chromothripsis tumors (AID 1671456; in the data active means inhibition above about 80%;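 further: cells exposed to compound for four days; 0% = vehicle DMSO and 100% = killing by high DMSO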). As to conditions: UWB1.289 ovarian carcinoma cells, stronger effect = higher value.
A short description of test [12]: growth inhibition, single agents and combos, LFS_MB_2R, cell-based, cisplatin combos, synergistic combos for chromothripsis tumors (AID 1671457; in the data active means inhibition above about 80%;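 further: cells exposed to compound for four days before readout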). The settings on record: LFS_MB_2R medulloblastoma cells, stronger effect = higher value.
The nature of test [13]: UWB1.289_BRCA1 ovarian cancer growth, cell-based, BGB or cisplatin combinations (AID 1671459; in the data active means inhibition above about 80%). The settings on record: UWB1.289 BRCA1 ovarian carcinoma, drug combinations, stronger effect = higher value.
Test [14] in a line: drug combination toxicity in non-malignant astrocytes – cell-based, BGB or cisplatin IC20 combos, cytotoxicity control for chromothriptic childhood tumor combination screen (AID 1671460; in the data active means inhibition above about 80%;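 further: cells exposed to compounds for 96 hours before viability readout; 0% = vehicle and 100% = killing control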). The settings on record: Human astrocytes, viability inhibition, drug combinations, at 0.5 µM, stronger effect = higher value.
Test [15] in a line: viability loss in pontine glioma line – cell-based, SU-DIPG-IV, MIPE4.0, CellTiter-Glo, qHTS, dose response (AID 1347063; cut-off not given, nearly all actives have AC50 up to about 30 µM;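 further: compound exposure lasted 48 hours before the viability readout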). The settings on record: CellTiter-Glo ATP luminescence.
For test [16], the system named is Aerobactin synthetase IucA (Klebsiella pneumoniae). Briefly: inhibition of K. pneumoniae IucA enzyme – biochemical, Tocris library, absorbance (AID 1345561).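 Further: 100% = enzyme without compound and 0% = no enzyme.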 As to conditions: purified IucA enzyme assay, absorbance (OD) read-out; stronger effect = lower value;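 tested at 8 µM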.
Test [17] in a line: chitosan synthesis blockers in C. neoformans – flow cytometry, Cibacron Brilliant Red staining (AID 1347148).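 Further: compound exposure lasted three days at 37 degrees C.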 As to conditions: Cryptococcus neoformans chitosan, stronger effect = lower value; at 99.1 µM unless noted. Background: Flow cytometry measures light scatter and fluorescence of single cells or particles in a stream.
In test [18] the test system is Neuropilin-2 / VEGF-C interaction (human). Briefly: small molecules blocking Neuropilin-2/VEGF-C interaction – biochemical, microplate binding format, z-score (AID 743281). The settings on record: microplate NRP2/VEGF-C binding assay; stronger effect = lower value.
Setting [19] is: measured here: combination with BGB at IC20, at 0.5 µM.
[20] abbreviates: measured here: combination with cisplatin at IC20, at 0.5 µM.
Where [21] appears, read: measured here: combo with BGB at IC20, at 0.5 µM.
Where [22] appears, read: measured here: combo with cisplatin at IC20, at 0.5 µM.
[23] abbreviates: measured here: inhibition with BGB combination, at 0.05 µM.
[24] abbreviates: measured here: inhibition with cisplatin combination, at 0.05 µM.
Where [25] appears, read: measured here: combination with cisplatin, at 0.5 µM.
Setting [26] is: measured here: combination with cisplatin, at 5 µM.
Where [27] appears, read: BGB combination, concentration series, at 5 µM.
The mark [28] stands for this setting: cisplatin combination, concentration series, at 5 µM.
Setting [29] is: measured here: combo with BGB IC20.
Where [30] appears, read: measured here: combo with cisplatin IC20.

Consider `CCN(CC)CCCC(C)Nc1c2ccc(Cl)cc2nc2ccc(OC)cc12` (centres undefined), for which the fluorescence slope change in test [1] was 75.1% (active). Besides, the growth inhibition in test [2] and in [4] was 101% (active) in each case. Moreover, the inhibition in test [3] is 0% (inactive); in test [9] (at 0.5 µM) it was -21.4% (inactive); in test [9] (setting [19]), -24.3%; in test [9] (setting [20]), -28%; in [10] (at 0.5 µM), 0.06% (inactive); in test [10] (setting [21]), 19%. Also, the inhibition in test [10] (setting [22]) is -11.8%; in test [11] (at 0.5 µM) it was 5.88% (inactive); in test [11] (setting [23]), -7.63%; in [11] (setting [24]) it was -3.99%; in [12] (at 0.5 µM), 2.36% (inactive); in test [12] (setting [25]), 15%. Also, the inhibition in test [12] (setting [26]) was 96.1%; in test [13] (setting [27]) it was 103%; in [13] (at 0.5 µM), 1.64% (inactive); in [13] (setting [28]), 117%; in [14], -27.9% (inactive); in test [14] (setting [29]), -30.9%. Moreover, in [14] (setting [30]), the inhibition is -37.3%. The result in test [5], in test [6] and in [7] was inactive. In addition, in [8], the AC50 was 8.33 µM (active).

Consider `NNC(=O)c1ccncc1`, for which the fluorescence slope change in [1] was 55.1% (active). The result in test [15] was inactive.

Regarding `CC1=C(/C=C/C(C)=C/C=C/C(C)=C/C(=O)O)C(C)(C)CCC1`, the fluorescence slope change in [1] is 101% (active). In addition, in test [16], the remaining activity was 104% (inactive). Also, the fold fluorescence in [17] is 4.11 [at 10 µM] (inactive).

`CC(=O)OCC(CCn1cnc2cnc(N)nc21)COC(C)=O`: the z-score in [18] is -0.315 (inactive). Also, the outcome in [15] was inactive. Moreover, the inhibition in test [9] (at 0.5 µM) is -1.73% (inactive); in test [9] (setting [19]), -9.88%; in test [9] (setting [20]), -30.1%; in test [10] (at 0.5 µM), -9.43% (inactive); in test [10] (setting [21]), -6.57%; in [10] (setting [22]) it was -14.8%. For the same molecule, the inhibition in [11] (at 0.5 µM) was 5.6% (inactive); in test [11] (setting [23]), -6.88%; in test [11] (setting [24]), -9.39%; in [12] (at 0.5 µM), -19.1% (inactive); in [12] (setting [25]) it was -22.6%; in test [12] (setting [26]), -72.7%. Moreover, the inhibition was -1.67% in test [13] (setting [27]); -3.29% (inactive) in test [13] (at 0.5 µM); 11.9% in test [13] (setting [28]); 8.43% (inactive) in test [14]; 10.6% in [14] (setting [29]); -5.87% in test [14] (setting [30]).

As for `CCOC(=O)C1=C(C)NC(C)=C(C(=O)OC)C1c1cccc([N+](=O)[O-])c1` (centres undefined), the z-score in test [18] is 0.0382 (inactive). Further, the remaining activity in test [16] was 111% (inactive). Also, the fold fluorescence in test [17] was 5.19 [at 138.7 µM] (inactive).

For the molecule `NS(=O)(=O)c1cc2c(cc1Cl)NCNS2(=O)=O`, the molecule was classed as inactive in test [15] and in test [8].

Turning to `CC(COc1ccccc1)N(CCCl)Cc1ccccc1` (centres undefined), the molecule was classed as inactive in [8].

Take `CCCCNc1cc(C(=O)O)cc(S(N)(=O)=O)c1Oc1ccccc1`: the fluorescence slope change in test [1] is 105% (active). In addition, the outcome in [15] and in test [8] was inactive. In test [17], the fold fluorescence was 4.08 [at 137.2 µM] (inactive).

Regarding `CC1Cc2ccccc2N1NC(=O)c1ccc(Cl)c(S(N)(=O)=O)c1` (centres undefined), in [15], the result was inactive.

For the molecule `N[C@@H]1CONC1=O`, the z-score in [18] is -0.138 (inactive). The call in test [15] and in [8] was inactive.

Turning to `CC1=NS(=O)(=O)c2cc(Cl)ccc2N1`, in [1], the fluorescence slope change was 82.3% (active). Moreover, the z-score in test [18] was -0.142 (inactive). Moreover, in [16], the remaining activity was 104% (inactive). Besides, in test [17], the fold fluorescence was 4.83 [at 216.8 µM] (inactive).
